Test results: PubChem BioAssay
A number with no mark means an inactive call. Active and inactive are the calls of the source.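 How the source made its calls, unless noted: active means mean inhibition over 43.08%, the solvent-only control mean plus 3 SD; inactive means the rest.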

Experiments:
[1] = biological target: Nuclear receptor coactivator 3 (Homo sapiens) (UniProt Q9Y6Q9); assay: NCOA3 GAL4-fusion reporter inhibition – cell-based, luminescence, quadruplicate, confirmation (AID 588792); details: HEK293 GAL4-SRC3 luciferase reporter, at 3.6 µM, stronger effect = higher value;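 further: 0% = DMSO treated cells and 100% = gossypol at 36 µM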
Chain of Nuclear receptor coactivator 3 (Homo sapiens) (Q9Y6Q9 whole entry, looked up, the tested form may be a part): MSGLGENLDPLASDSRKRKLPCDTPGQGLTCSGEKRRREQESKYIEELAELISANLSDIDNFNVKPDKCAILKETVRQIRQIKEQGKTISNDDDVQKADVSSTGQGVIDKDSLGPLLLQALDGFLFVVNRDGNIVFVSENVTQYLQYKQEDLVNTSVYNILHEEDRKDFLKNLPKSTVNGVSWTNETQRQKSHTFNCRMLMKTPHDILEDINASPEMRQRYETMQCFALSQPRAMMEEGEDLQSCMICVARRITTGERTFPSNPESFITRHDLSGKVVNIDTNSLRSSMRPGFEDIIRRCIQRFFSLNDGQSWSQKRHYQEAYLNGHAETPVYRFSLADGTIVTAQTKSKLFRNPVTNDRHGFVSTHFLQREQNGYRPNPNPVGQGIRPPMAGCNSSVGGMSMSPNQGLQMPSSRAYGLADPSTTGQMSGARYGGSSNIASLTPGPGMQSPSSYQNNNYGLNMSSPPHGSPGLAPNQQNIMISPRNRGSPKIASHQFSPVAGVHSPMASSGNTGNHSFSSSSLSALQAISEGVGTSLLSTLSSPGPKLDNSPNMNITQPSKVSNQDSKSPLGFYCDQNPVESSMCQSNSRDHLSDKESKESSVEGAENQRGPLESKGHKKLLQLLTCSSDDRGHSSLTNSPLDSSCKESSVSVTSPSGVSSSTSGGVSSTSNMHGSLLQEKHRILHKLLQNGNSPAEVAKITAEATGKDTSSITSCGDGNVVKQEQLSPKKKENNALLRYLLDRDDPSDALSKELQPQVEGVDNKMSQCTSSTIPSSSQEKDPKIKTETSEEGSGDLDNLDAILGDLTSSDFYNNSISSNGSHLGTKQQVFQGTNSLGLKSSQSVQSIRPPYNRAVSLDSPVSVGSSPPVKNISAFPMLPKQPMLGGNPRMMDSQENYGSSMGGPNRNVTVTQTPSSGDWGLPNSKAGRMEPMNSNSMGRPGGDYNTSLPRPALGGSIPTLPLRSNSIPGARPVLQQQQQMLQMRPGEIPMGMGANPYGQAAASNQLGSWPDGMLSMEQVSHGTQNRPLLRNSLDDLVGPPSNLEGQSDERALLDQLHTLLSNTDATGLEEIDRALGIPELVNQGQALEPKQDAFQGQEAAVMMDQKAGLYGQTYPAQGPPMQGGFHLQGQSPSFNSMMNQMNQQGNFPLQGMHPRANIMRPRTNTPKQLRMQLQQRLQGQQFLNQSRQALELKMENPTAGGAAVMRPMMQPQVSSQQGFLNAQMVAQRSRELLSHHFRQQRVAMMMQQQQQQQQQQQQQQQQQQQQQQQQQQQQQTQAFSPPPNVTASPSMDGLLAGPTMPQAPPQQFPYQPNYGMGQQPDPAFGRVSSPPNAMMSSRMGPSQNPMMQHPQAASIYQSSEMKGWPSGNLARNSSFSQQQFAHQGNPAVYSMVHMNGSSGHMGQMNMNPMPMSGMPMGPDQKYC

[2] = tested on: transactivating tegument protein VP16 (Human herpesvirus 1), Gal4-VP16 luciferase reporter; assay: repression of VP16-driven luciferase reporter – cell-based, luminescence, high throughput, counter-screen for SRC3 inhibitor project (AID 588794; in the data active means inhibition above about 30%); details: mammalian cells, at 3.6 µM, stronger effect = higher value

Compound | inhibition [1] | inhibition [2]
NC(=S)N/N=C\c1c(OCc2ccccc2Cl)ccc2ccccc12 | 18.1% | 27.6%
CCCCCCCNC(=O)C1(CC2CC(c3ccc(Cl)cc3)=NO2)CCN(C(=O)c2cc(OCC)c(OCC)c(OCC)c2)CC1 (configuration not stated) | 20.9% | 0.73%
CC(=O)c1c(C)[nH]c(C(=O)CSc2nc3ccccc3n2C)c1C | 2.74% | 11.8%
N=c1c(C(=O)NCC2CCCO2)cc2c(=O)n3ccccc3nc2n1Cc1cccnc1 (configuration not stated) | -8.73% | -5.19%
O=C(Nc1nc2ccccc2s1)C1c2ccccc2Oc2ccccc21 | 39.2% | 21.4%
O=C(NN=Cc1ccccc1O)c1cccc([N+](=O)[O-])c1 | 52.8% (active) | 51.8% (active)
Cn1nc(C(F)(F)F)cc1C(=O)Nc1ccc(Cl)cc1 | 4.63% | 8.1%
CCN(CC)C(=O)c1[nH]cnc1C(=O)N[C@@H](CCCCNC(=O)OC(C)(C)C)C(=O)OC(C)(C)C | 3.8% | -3.67%
CCc1ccc([C@@H]2CC(=O)[C@@H]3CN(S(=O)(=O)c4ccccc4C)[C@H](c4ccc(Cl)cc4)C[C@@H]3N2S(=O)(=O)c2ccc(C)cc2)cc1 | 15.5% | 4.71%
O=C(Nc1ccccc1Cc1ccccc1)c1ccccc1NS(=O)(=O)c1ccc(Cl)s1 | 4.01% | 24.9%
CC(=O)c1c(C)[nH]c(C(=O)OCC(=O)Nc2ccc(C)cc2[N+](=O)[O-])c1C | 32.4% | 52.8% (active)
Cc1ccc(Cl)cc1N(Cc1ccc(C(=O)NCc2cccnc2)cc1)S(=O)(=O)c1ccccc1 | 9.61% | -10.9%
COc1ccc2nc(C)cc(Nc3ccc(N4CCN(C)CC4)cc3)c2c1 | 71.8% (active) | 35.3% (active)
COc1cccc(/C=N/Nc2cc(-n3nc(C)cc3-c3ccccc3)ncn2)c1O | 28.9% | -9.27%
Cc1cc(C)c2nc(C(F)(F)F)c(C#N)c(N)c2c1 | 45.1% (active) | 31.6% (active)
CC1=[N+]([O-])C(C)(C)CC(C)(C)c2ccccc21 | 3.29% | 6.25%

Compound | inhibition [1] | inhibition [2]
COc1ccc(Cl)cc1NC(=O)CN(C)CC(=O)Nc1c(C)n(C)n(-c2ccccc2)c1=O | 14.8% | 4.85%
O=C(NCCc1cn2ccccc2n1)c1cc(COc2ccc3ncccc3c2)on1 | -5.01% | 18.4%
Clc1ccc(-c2noc(CSc3nnc(-c4ccncc4)n3-c3ccccc3)n2)cc1 | 8.46% | 8.1%
Cc1nnnn1/C(=C\c1ccccc1)C(=O)OCC(=O)Nc1cccc(S(=O)(=O)N(C)C)c1 | -9.38% | 13.2%
COc1cccc(C(=O)Oc2c(Br)cc(Br)cc2/C=N/NC(=O)c2cc(C)[nH]n2)c1 | 18.3% | 18.3%
Cc1ccc(S(=O)(=O)N2C[C@H]3C(=O)C[C@@H](c4ccccc4)N(S(=O)(=O)c4ccc(C)cc4)[C@H]3C[C@H]2c2ccccc2F)cc1 | 6.96% | 2.52%
COc1cc(OC)cc(-c2nn[nH]n2)c1 | -10.5% | -1.27%
COc1cccc(/C=N/Nc2ncnc(Cl)c2N)c1O | 78.1% (active) | 71.7% (active)
CCC(C)(C(=O)NC1CCCC1)N(C(=O)CNC(C)=O)c1ccc(C)cc1 (configuration not stated) | 0.65% | -7.27%
CCN(CC)CCCNc1nc2ccccc2c2nc(-c3ccncc3)nn12 | -2.05% | 41.3% (active)
CN1CCCC(n2nc(Cc3ccc(Cl)cc3)c3ccccc3c2=O)CC1 (configuration not stated) | 10.3% | 2.25%
CCOc1cc(N2CCOCC2)c(OCC)cc1NC(=O)c1cc(-c2ccco2)nc2ccccc12 | 17.5% | 8.51%
CCOC(=O)C1CCCN(c2c(NCCCN(C)c3ccccc3)c(=O)c2=O)C1 (configuration not stated) | -9.14% | -3.6%
Cc1cc(C)nc(/N=C(\N)Nc2ccccc2-c2ccccc2)n1 | -12% | 13.4%
CC1CC(C)CN(c2nc(NCc3ccco3)nc(N)c2[N+](=O)[O-])C1 (configuration not stated) | 9.73% | 9.4%
